Test results from PubChem BioAssay (NCI).
Values joined by “and” are separate entries in the source; they are usually repeats but may differ in a detail not shown here. Equal entries are not always repeated. About 83,000 compounds went through this panel and 20% of them were active in at least one assay; those are over-represented in the sample as a whole.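 Results are percent growth after 48 hours of single-concentration exposure. 100 means growth as in untreated cells, lower positive values show inhibition; negative values down to -100 show cell death.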 Active and inactive are the calls of the source. Rule for the calls: active = growth percent below 10; inactive = the rest.

Key:
Experiment in all cases: NCI-60 one-dose screen, 48 h (100 = growth as untreated, 0 = no growth, -100 = all killed)
Details in all cases: 10 µM
HOP-92 NSCLC = tested on: HOP-92 NSCLC
K-562 leukemia = tested on: K-562 leukemia
MALME-3M melanoma = tested on: MALME-3M melanoma
RXF 393 renal = tested on: RXF 393 renal
SK-MEL-2 melanoma = tested on: SK-MEL-2 melanoma
SN12C renal = tested on: SN12C renal
TK-10 renal = tested on: TK-10 renal
A498 renal = tested on: A498 renal
RPMI-8226 leukemia = tested on: RPMI-8226 leukemia
OVCAR-3 ovarian = tested on: OVCAR-3 ovarian
BT-549 breast = tested on: BT-549 breast
MDA-MB-435 melanoma = tested on: MDA-MB-435 melanoma
HCC-2998 colon = tested on: HCC-2998 colon
CAKI-1 renal = tested on: CAKI-1 renal
UACC-257 melanoma = tested on: UACC-257 melanoma

Measured: growth

C/C=C\C(=O)O[C@@H]1CC2O[C@@H]3C=C(C)C(=O)C[C@]3(C)[C@]1(C)[C@]21CO1
active: HOP-92 NSCLC -17.5% | K-562 leukemia -6.67% | MALME-3M melanoma -22.9% | RXF 393 renal -31.6% | SK-MEL-2 melanoma -43.2% | SN12C renal -6.14% | TK-10 renal -19.4% | A498 renal -30.2% | RPMI-8226 leukemia -31.2% | OVCAR-3 ovarian -3.17% | BT-549 breast -22.8% | MDA-MB-435 melanoma -34.3% | HCC-2998 colon -23.5%

CC(C)(O)/C=C/C(=O)[C@](C)(O)[C@H]1[C@H](O)C[C@@]2(C)[C@H]3CC=C4[C@@H](C[C@H](O)C(=O)C4(C)C)[C@]3(C)C(=O)C[C@]12C
active: HOP-92 NSCLC -36.4% | MALME-3M melanoma -28.3% | RXF 393 renal -35.3% | SK-MEL-2 melanoma -28.2% | SN12C renal 9.22% | TK-10 renal -33% | CAKI-1 renal -60.5% | A498 renal -73.1% | RPMI-8226 leukemia 3.64% | OVCAR-3 ovarian 1% | BT-549 breast -24.5% | MDA-MB-435 melanoma 9.08%
inactive: K-562 leukemia 12.1% | HCC-2998 colon 36.1%

COc1cc2c(O[C@@H]3OC[C@H](OC(C)=O)[C@H](OC(C)=O)[C@H]3O)c3c(c(-c4ccc5c(c4)OCO5)c2cc1OC)C(=O)OC3
inactive: MALME-3M melanoma 39.3% | RXF 393 renal 54.4% | TK-10 renal 42.3% | CAKI-1 renal 13.8% | A498 renal 70.6% | OVCAR-3 ovarian 59.4% | BT-549 breast 23.4%
active: HOP-92 NSCLC -13.3% | UACC-257 melanoma -35.8% | SK-MEL-2 melanoma -31.8% | RPMI-8226 leukemia -2.08% | MDA-MB-435 melanoma 4.94%

CC1=C[C@H]2O[C@@H]3C[C@H]4OC(=O)/C=C\C=C\[C@H]([C@@H](C)O)OCC/C(C)=C/C(=O)OC[C@@]2(CC1)[C@]4(C)[C@]31CO1
active: HOP-92 NSCLC -19.1% | K-562 leukemia -6.8% | MALME-3M melanoma -65.9% | RXF 393 renal -70.5% | SK-MEL-2 melanoma -61.1% | SN12C renal -16.1% | TK-10 renal -24.5% | A498 renal -80.8% | RPMI-8226 leukemia -30.5% | OVCAR-3 ovarian -19.2% | BT-549 breast -28.6% | MDA-MB-435 melanoma -83.5% | HCC-2998 colon -55.6%

CC(=O)O[C@@H]1[C@@H]2O[C@H]2[C@@](C)(O)C(=O)[C@@H](C)C/C=C/[C@H]2[C@@H]3O[C@]3(C)[C@@H](C)C3[C@H](Cc4ccccc4)NC(=O)[C@@]312 (stereo partly drawn)
active: HOP-92 NSCLC -28.8% | TK-10 renal -8.91% | A498 renal 3.87%
inactive: K-562 leukemia 68.8% | MALME-3M melanoma 71% | RXF 393 renal 20.3% | SK-MEL-2 melanoma 72.1% | SN12C renal 62.6% | RPMI-8226 leukemia 81.8% | OVCAR-3 ovarian 54.2% | BT-549 breast 29.8% | MDA-MB-435 melanoma 70.9% | HCC-2998 colon 77.4%

O=C(CCCc1ccc(N(CCCl)CCCl)cc1)OCc1ccccc1
inactive: HOP-92 NSCLC 103% | K-562 leukemia 93.8% | MALME-3M melanoma 92% | RXF 393 renal 109% | UACC-257 melanoma 94.1% | SK-MEL-2 melanoma 111% | SN12C renal 79.1% | TK-10 renal 107% | CAKI-1 renal 73.7% | A498 renal 98.5% | RPMI-8226 leukemia 96.3% | BT-549 breast 95.5% | MDA-MB-435 melanoma 94.4% | HCC-2998 colon 101%

C/C=C/CC(C)C(O)[C@H](NC(=O)[C@@H]1CCCN1C(=O)C(C)(C)NC(=O)CCCCCCCCC)C(=O)N[C@@](C)(CC)C(=O)N[C@@H](CCC(N)=O)C(=O)N[C@H](CCC(N)=O)C(=O)NC(C)(C)C(=O)N[C@@](C)(CC)C(=O)N[C@@H](CCC(N)=O)C(=O)N[C@H](CC(C)C)C(=O)N[C@H](CO)CC(C)C (stereo partly drawn)
108% (inactive) and -53.4% (active): TK-10 renal
active: OVCAR-3 ovarian 8.27% | BT-549 breast -79.6%
90.4% (inactive) and 4.32% (active): K-562 leukemia
121% (inactive) and -72.1% (active): SK-MEL-2 melanoma
99.7% (inactive) and -21.7% (active): CAKI-1 renal
108% (inactive) and -83% (active): UACC-257 melanoma
93.8% (inactive) and -92.9% (active): MALME-3M melanoma
116% (inactive) and -19.6% (active): HCC-2998 colon
101% (inactive) and -44.1% (active): SN12C renal
105% (inactive) and -93.7% (active): MDA-MB-435 melanoma
103% (inactive) and -46.2% (active): RPMI-8226 leukemia
129% (inactive) and -75.3% (active): RXF 393 renal
91.5% (inactive) and -58.8% (active): HOP-92 NSCLC
97.3% (inactive) and -52.9% (active): A498 renal

COc1cc(OC)c(S(=O)(=O)N(CCCl)CCCl)cc1C(=O)/C=C/c1ccc(Cl)cc1
inactive: HOP-92 NSCLC 81.7% | K-562 leukemia 47.1% | MALME-3M melanoma 85.4% | RXF 393 renal 45.3% | UACC-257 melanoma 73.6% | SK-MEL-2 melanoma 93% | SN12C renal 86% | TK-10 renal 177% | CAKI-1 renal 65.7% | OVCAR-3 ovarian 69.9% | BT-549 breast 53% | MDA-MB-435 melanoma 33.1% | HCC-2998 colon 96.8%
active: RPMI-8226 leukemia 4.74%
